Most compounds without a hit are left out; they make up all but 13% or so of the library.
Pf growth 48h = Primary qHTS for delayed death inhibitors of the malarial parasite plastid, 48 hour incubation | P. falciparum luciferase growth in erythrocytes, 48 h | Potency, µM (titrated, usually from 28.7 µM), without a hit: top-dose activity change, negative = inhibition, usual class: inhibitors | 5.9% of 310,000 active | AID 504832, 2011; also: potency is read from the fitted curve at half-maximal effect
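A one-generation exposure of luciferase-tagged malaria parasites in RPMI 1640/Albumax erythrocyte culture, 37 C and 5% CO2. Inhibition is inferred from decreased luminescence after adding detection reagent.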
Pf growth 96h = Primary qHTS for delayed death inhibitors of the malarial parasite plastid, 96 hour incubation. P. falciparum luciferase reporter growth, 96 h. Potency, µM (highest dose often 28.7 µM), without a hit: top-dose activity change, negative = inhibition, hits mostly inhibitors. 6.9% of 320,000 active. AID 504834, 2011; also: potency is read from the fitted curve at half-maximal effect
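Delayed-death screen, second-generation endpoint: infected erythrocytes, 2% hematocrit, 0.05% parasitemia final; 96 hours at 37 C, 5% CO2; luciferase detection reagent; luminescence decrease equals reduced growth.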
HCMV antiviral = qHTS Assay for inhibitors of the human cytomegalovirus (HCMV); 4.5% of 410,000 active; activity change, negative = inhibition, % at 57.5 µM; HFF cells, HCMV-luciferase reporter, 72 h; hits give low values; in the data active = activity change below about -60%; inconclusive = no clear call, values can overlap the other calls; inactive = above about -39%
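Cell-based, HFFs, 1000 cells/well, 16 h 37C; cpds in DMSO + HCMV-luc, MOI 1 PFU/cell; 72 h 37C; OneGlo luminescence after 5 min RT; norm. to buffer vs Salinomycin 10uM.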
HCV inh = qHTS Assay for Inhibitors of Hepatitis C Virus (HCV); Huh7.5.1 HCVcc-Cre infection, luciferase reporter, 44 h; Potency, µM (series often up to 41.8 µM), for inactives: top-dose activity change, negative = inhibition, actives largely listed as inhibitors; 3.4% of 340,000 active; also: potency is read from the fitted curve at half-maximal effect
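Infectious HCVcc-Cre (~0.5 moi) was added to cells just after compound, with cells seeded 4 h earlier at 1,000 per well. Luciferase activity after 44 h culture reported infection; substrate was incubated 15 min at room temperature before reading.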
* hit, by the source's call; ? = inconclusive; . = not tested or not shown; [ ] = dose if it differs, or a comment. Unless noted, calls follow the shape of the dose curve; as a rule, active = well fitted inhibition curve with a large enough effect; inconclusive = small, poorly fitted or top-dose-only effect, or another doubt; inactive = no such curve, though single readings can be large or run the other way. % is scaled to controls: 0 for no effect and ±100 for the full control effect.

SMILES	Pf growth 48h	Pf growth 96h	HCMV antiviral	HCV inh
COc1cc2cc(CN(Cc3cccnc3)C(=O)NCc3ccccc3)c(=O)[nH]c2cc1OC	9.3µM*	?	36	11%
Cc1nc(N2CCOCC2)c2c(C(=O)N(C)Cc3ccccc3)c(C)oc2n1	.	.	1	.
Cc1c(-c2ccccc2)oc2c(C(=O)N3CCN(c4ccc([N+](=O)[O-])cc4)CC3)cccc2c1=O	?	?	-61*	-27%
CC(C)Oc1ccc(C(=O)Nc2cccc(S(=O)(=O)N3CCCC3)c2)cc1	.	.	?	2.8µM*
Cc1cc(Cl)ccc1NC(=O)CSc1nc2c(c(=O)[nH]1)CCC2	.	.	-5	.
COCCNC(=O)CCCN1C(=O)CCn2nc(-c3cccn3C)cc21	.	.	0	.
C=CCc1cc(Cl)ccc1OCCOCCNC(C)(C)C	13µM*	3%	-71*	?
COc1cc(/C=C(\C#N)C(=O)NCC2CCCO2)ccc1OCC(=O)O (configuration not stated)	35%	2.3µM*	-22	18%
CC1=CC(=C(C#N)C#N)C=C(C)N1Cc1ccccc1	?	4.7µM*	-26	3%
Cc1ccc(C(O)P(=O)(OCCC(C)C)c2ccc(N(C)C)cc2)cc1 (configuration not stated)	12µM*	?	.	-9%
C/C(CCN1CCCCc2nc(C)c(C)cc21)=N\OC[C@@H](O)[C@H]1O[C@@H]2OC(C)(C)O[C@@H]2[C@H]1O	6%	-24%	.	-9%[8.37 µM]
CCCC(=O)N/C(N)=N/c1nc(C)c2ccccc2n1	?	1.9µM*	-9	?
COCCNC(=O)C1(C)CCCN(C(=O)c2cccc(OC(F)(F)F)c2)C1 (configuration not stated)	.	.	-31	.
O=S(=O)(Cc1ccc(Cl)cc1)N1CCN(Cc2ccccc2)CC1	39%	?	45	19%
CCN1CCN(Cc2ccc(NC(=O)c3cc(NC(=O)c4cnnc5ccccc45)cc(OC)c3)cc2C(F)(F)F)CC1	2.3µM*	2.9µM*	-94*	?
CCN(CC)C1Oc2cc3c(cc2C(c2cccc(OC)c2O)C1C)OCO3 (configuration not stated)	.	.	-9	-17%
C=C(C)CNC(=S)N/N=C(\C)c1ccc(Cl)s1	12µM*	?	?	?
Cc1cc(NC(=O)c2ccccc2)n(-c2ccccc2)n1	-6%	1.9µM*	-3	-12%
CN(C)C(=O)CN1C(=O)NC(c2ccccc2)(c2ccccc2)C1=O	25%	18%	-10	28%
O=C(Cc1cccc(NC(=O)C2CCN(C(=O)C3CCCC3)CC2)c1)Nc1cccc(C(=O)N2CCCC2)c1	15µM*	?	3	-17%
CN(C)CCNCCCOc1ccccc1-c1ccccc1	2.6µM*	47%	.	.
CC(=O)Nc1ccc(S(=O)(=O)N2CCC(n3c(C(F)(F)F)nc4cccnc43)CC2)cc1	.	.	-13	.
CC(C)CNC(=O)C(C)(C)n1cc(NC(=O)COCc2ccccc2)cn1	.	.	4	.
CCOC(=O)c1cnc2c3c(noc13)CCC2	.	.	-101*	.
NCCCn1c(C(=O)c2ccc(Cl)cc2)c2ccc(C(F)(F)F)cc2[n+]1[O-]	9.3µM*	?	-13	?
SMILES	Pf growth 48h	Pf growth 96h	HCMV antiviral	HCV inh
O=C(CP(=O)(c1ccccc1)c1ccccc1)Nc1cccc(CP(=O)(c2ccccc2)c2ccccc2)c1	?	7.4µM*	-4	-15%
O=C(NCc1ccccn1)Nc1ccc(Cl)cc1Cl	67%	?	63	9%
CCCc1ccc(C(C)NC(=S)NC2CCCCC2)cc1 (configuration not stated)	13µM*	33%	-73*	?
CCOC(=O)Nc1ccc2c(CN3C(=O)NC4(CCCC4)C3=O)cc(=O)oc2c1	?	?	-2	?
O=C(O)[C@H](O)[C@@H](O)[C@H](O)[C@H](O)CO	-8%	-5%	.	.
Cc1ccc(NC(=O)CNc2cccc(S(=O)(=O)N3CCCC3)c2)cc1F	9.3µM*	5.2µM*	-18	?
Cc1ccc(OCCn2cc(/C=C(\C#N)C(=O)NCC3CCCO3)c3ccccc32)cc1 (configuration not stated)	10µM*	92%	-29	?
O=C(NCc1ccccc1Cl)c1ccc(-n2cnc3cccnc32)cc1	.	.	-94*	.
CC(=O)c1ccccc1NC(=O)c1ccc(N2CCCC2=O)cc1	44%	36%	-9	13µM*
CCN(CC)C(=O)C1c2ccccc2Oc2ccccc21	28%	5.2µM*	-29	?
Cc1ccn2c(NC(=O)c3ccco3)c(-c3ccccc3)nc2c1	-5%	4.1µM*	9	3%
CCc1ccc2nc(SCC(=O)N3CCCCC3)c(C#N)cc2c1	.	.	1	?
COc1ccc(C2=NOC(Cn3nc(C(=O)NCc4ccccc4OC)cc3-c3ccccc3)C2)cc1 (configuration not stated)	13µM*	?	2	?
COc1ccc(C)cc1-n1nnnc1SCc1csc(C)n1	?	?	21	-19%
CCc1ccc(/C=C/c2c([N+](=O)[O-])c(=O)n(C)c(=O)n2C)cc1	2.3µM*	38%	-98*	?
Cc1ccc(C2=NNC(=Nc3ccc(F)cc3)SC2)cc1	?	?	-4	?
Cc1ccc(NC(=O)NC(=O)CN2CCC(C(N)=O)CC2)c(C)c1	122%	282%	10	1%
CCCc1c(C(=O)Nc2cc(C)on2)cnn1-c1ccccc1	?	9.3µM*	-29	-8%
COc1cccc(OC)c1C(=O)N1CCOCC1	-8%	15µM*	-5	-8%
CN(C)c1nc(N)nc(CSc2nc3cc(Cl)ccc3o2)n1	57%	.	-12	-5%
COc1ccc(F)cc1CN1CCN(c2cc(C)nc3c4c(C)cc(C)nc4nn23)CC1	15µM*	?	.	.
CC(C)OC(=O)c1c(NC(=O)CCn2nnc3ccccc32)sc2c1CCCC2	6%	30%	-10	?
Cc1ccccc1-n1nc(C)c2c(C(=O)NN)cc(-c3ccncc3)nc21	-23%	?	2	?
COc1cccc(/C=C2\SC(=S)N(CCC(=O)NNC(=O)c3ccccc3OC)C2=O)c1	43%	40%	0	?
CCN(CC)CCOC(=O)C(c1ccccc1)c1ccccc1	-6%	-17%	-10	-19%[8.37 µM]
CC(=O)Nc1ccc(NC(=O)CC23CC4CC(CC(C4)C2)C3)cc1	-21%	?	14	6%
Cc1nc(SCC(=O)NC(=O)NCCC(C)C)c2c(-c3cccs3)csc2n1	12µM*	?	1	?

Screening results: PubChem BioAssay, National Center for Advancing Translational Sciences (NCATS)
